Measurements reported in PubChem BioAssay (EPA / NIEHS).
Results filed as inconclusive are left out. Activity calls are given as the source filed them. How the source made its calls, unless noted: active means hit-call score of the fitted dose curve at least 0.9, where 1 is the maximum; inconclusive means response in the unintended direction; inactive means score below 0.9.

Assays:
[1] = CCTE_Padilla_ZF_144hpf_TERATOSCORE: (Legacy) CCTE's 144 Hour Post-fertilization zebrafish Assay Teratoscore, Padilla Lab (AID 2283679; active means hit-call score of the fitted dose curve at least 0.9, where 1 is the maximum; inactive means score below 0.9;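 on AC50: zebrafish embryos with chorions exposed by immersion from 6-8 hpf to 5 dpf with daily renewal; teratogenicity score from eye scoring of death hatching and malformations at 144 hpf; higher score means more developmental defects relative to DMSO baseline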)
Procedure, shortened: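 Larvae scored by eye at 144 hpf for death, hatching and malformations after a day in clean Hanks'. Before that, daily-renewed exposure at 80 uM (0.4% DMSO, 26C) from roughly 6-8 hpf through 5 dpf, 4 embryos per chemical.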

[2] = read-out: Glyceraldehyde-3-phosphate dehydrogenase (Homo sapiens) (UniProt P04406); experiment: CLD_GAPDH_6hr: CellzDirect (CLD) Gene Expression Assay for Baseline Control (Glyceraldehyde 3-phosphate dehydrogenase) at 6 hours (AID 2283681);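 further: active means increased signal relative to DMSO vehicle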
Procedure, shortened: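 GAPDH baseline-control readout from qNPA (S1 nuclease digestion, probe hybridization, chemiluminescence) in lysates of cultured human hepatocytes harvested 6 h post-dosing. Chemicals tested at multiple concentrations versus 0.2% DMSO vehicle; microscopy-based cytotoxicity flagged yes/no.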

[3] = read-out: ABC Transporter (ABCB1), ABCB1 (gene 5243); experiment: CLD_ABCB1_24hr: CellzDirect (CLD) Gene Expression Assay for ABC Transporter (ABCB1) at 24 hours (AID 2283684);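 on AC50: potency for increase in ABCB1 mRNA relative to DMSO vehicle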
Procedure, shortened: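 ABCB1 mRNA induction versus 0.2% DMSO vehicle was read by qNPA chemiluminescence at 24 h. Cultured human hepatocytes from two donor preparations received daily fresh dosing, and phase-contrast cytotoxicity calls were annotated alongside the data.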

[4] = read-out: Broad substrate specificity ATP-binding cassette transporter ABCG2 (Homo sapiens) (UniProt Q9UNQ0); experiment: CLD_ABCG2_24hr: CellzDirect (CLD) Gene Expression Assay for ABC Transporter (ABCG2) at 24 hours (AID 2283685);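 on AC50: AC50 is for induction meaning signal gain over DMSO vehicle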
Procedure, shortened: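 ABCG2 mRNA induction, read as gain of chemiluminescent signal over 0.2% DMSO, was measured by quantitative nuclease protection at 24 h. Cultured human liver hepatocytes were given fresh dosing solutions of test chemicals at several concentrations each day.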

[5] = read-out: HMG-CoA synthase (HMGCS2), HMGCS2 (gene 3158); experiment: CLD_HMGCS2_6hr: CellzDirect (CLD) Gene Expression Assay for HMG-CoA synthase (HMGCS2) at 6 hours (AID 2283682);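 further: actives raise HMGCS2 transcript above the 0.2% DMSO vehicle baseline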
Procedure, shortened: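 HMGCS2 transcript induction read by quantitative nuclease protection with chemiluminescence, 6 h after dosing of primary human hepatocytes. Baseline was 0.2% DMSO vehicle; phase-contrast morphology gave a yes/no cytotoxicity annotation.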

[6] = read-out: xenobiotic metabolism (CYP1A2), CYP1A2 (gene 1544); experiment: CLD_CYP1A2_24hr: CellzDirect (CLD) Gene Expression Assay for xenobiotic metabolism (CYP1A2) at 24 hours (AID 2283683)
Procedure, shortened: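 CYP1A2 mRNA induction measured by quantitative nuclease protection (chemiluminescent) in human primary hepatocytes 24 h after multi-concentration chemical dosing with daily fresh solutions. DMSO (0.2%) baseline; positive-direction fitting; morphology-based cytotoxicity noted.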

[7] = read-out: Cytochrome P450 2B6 (Homo sapiens) (UniProt P20813); experiment: CLD_CYP2B6_24hr: CellzDirect (CLD) Gene Expression Assay for xenobiotic metabolism (CYP2B6) at 24 hours (AID 2283686)
Procedure, shortened: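 qNPA chemiluminescent measurement of mRNA at 24 hours in human primary hepatocyte cultures from two donor preparations, with daily fresh dosing and 0.2% DMSO vehicle as baseline. Morphology-based cytotoxicity flagged yes/no.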

[8] = read-out: Cytochrome P450 2C19 (Homo sapiens) (UniProt P33261); experiment: CLD_CYP2C19_24hr: CellzDirect (CLD) Gene Expression Assay for xenobiotic metabolism (CYP2C19) at 24 hours (AID 2283687);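 further: activity means mRNA induction above DMSO vehicle baseline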
Procedure, shortened: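 CYP2C19 mRNA was quantified by qNPA chemiluminescence after 24 h of daily dosing of cultured human primary hepatocytes from two donors; vehicle was 0.2% DMSO, and increases over DMSO baseline were fitted.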

[9] = read-out: Cytochrome P450 3A4 (Homo sapiens) (UniProt P08684); experiment: CLD_CYP3A4_6hr: CellzDirect (CLD) Gene Expression Assay for xenobiotic metabolism (CYP3A4) at 6 hours (AID 2283680)
Procedure, shortened: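 CYP3A4 mRNA induction, 6 h after dosing of cultured primary human hepatocytes from two donors, read by quantitative nuclease protection (qNPA, chemiluminescence). Vehicle 0.2% DMSO as baseline; morphology-based cytotoxicity annotated yes/no.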

[10] = read-out: Cytochrome P450 2C9 (Homo sapiens) (UniProt P11712); experiment: CLD_CYP2C9_24hr: CellzDirect (CLD) Gene Expression Assay for xenobiotic metabolism (CYP2C9) at 24 hours (AID 2283688)
Procedure, shortened: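 Induction of CYP2C9 mRNA was quantified by quantitative nuclease protection assay (chemiluminescence), gain of signal versus 0.2% DMSO vehicle, 24 h after dosing. Human primary hepatocytes (two donors) received fresh chemical daily at multiple concentrations; morphology-based cytotoxicity flagged yes/no.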

Measured: AC50

Chain of Glyceraldehyde-3-phosphate dehydrogenase (Homo sapiens) (P04406 whole entry, looked up): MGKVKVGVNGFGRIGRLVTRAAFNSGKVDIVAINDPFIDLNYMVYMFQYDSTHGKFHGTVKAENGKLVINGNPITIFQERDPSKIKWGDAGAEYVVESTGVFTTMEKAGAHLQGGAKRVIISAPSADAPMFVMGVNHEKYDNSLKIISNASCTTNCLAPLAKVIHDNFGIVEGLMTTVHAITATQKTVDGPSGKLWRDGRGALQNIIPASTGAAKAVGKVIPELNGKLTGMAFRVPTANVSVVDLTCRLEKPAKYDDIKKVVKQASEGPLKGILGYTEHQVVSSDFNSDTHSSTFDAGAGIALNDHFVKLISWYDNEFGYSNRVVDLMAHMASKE
Chain of Cytochrome P450 2C19 (Homo sapiens) (P33261 whole entry, looked up): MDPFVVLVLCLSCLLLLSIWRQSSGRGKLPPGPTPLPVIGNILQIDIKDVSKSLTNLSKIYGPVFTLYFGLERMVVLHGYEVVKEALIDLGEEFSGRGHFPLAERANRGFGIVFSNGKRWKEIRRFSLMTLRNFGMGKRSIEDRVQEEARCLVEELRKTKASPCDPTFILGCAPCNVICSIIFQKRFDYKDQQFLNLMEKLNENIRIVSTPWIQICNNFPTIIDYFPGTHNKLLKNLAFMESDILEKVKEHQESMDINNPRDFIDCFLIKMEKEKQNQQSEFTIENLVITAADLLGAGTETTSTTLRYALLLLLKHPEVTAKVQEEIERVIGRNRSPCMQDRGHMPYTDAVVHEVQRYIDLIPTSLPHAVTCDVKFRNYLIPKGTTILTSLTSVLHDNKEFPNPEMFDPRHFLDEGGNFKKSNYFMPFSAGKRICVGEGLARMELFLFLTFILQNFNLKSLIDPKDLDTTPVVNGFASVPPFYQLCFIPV
Chain of Cytochrome P450 3A4 (Homo sapiens) (P08684 whole entry, looked up): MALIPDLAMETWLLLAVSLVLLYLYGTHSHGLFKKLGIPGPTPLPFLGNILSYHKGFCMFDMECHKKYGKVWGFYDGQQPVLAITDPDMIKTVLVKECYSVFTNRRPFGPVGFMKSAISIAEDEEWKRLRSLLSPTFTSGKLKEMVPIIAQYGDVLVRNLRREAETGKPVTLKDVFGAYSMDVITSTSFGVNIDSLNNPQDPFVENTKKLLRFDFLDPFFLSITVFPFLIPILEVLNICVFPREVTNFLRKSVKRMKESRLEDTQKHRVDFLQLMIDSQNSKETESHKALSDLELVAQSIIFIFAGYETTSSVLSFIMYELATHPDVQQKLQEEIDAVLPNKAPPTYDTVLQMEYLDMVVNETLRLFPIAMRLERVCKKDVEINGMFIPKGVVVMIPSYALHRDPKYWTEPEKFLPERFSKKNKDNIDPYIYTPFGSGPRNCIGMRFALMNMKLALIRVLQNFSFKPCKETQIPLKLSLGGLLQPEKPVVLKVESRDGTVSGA
Chain of Broad substrate specificity ATP-binding cassette transporter ABCG2 (Homo sapiens) (Q9UNQ0 whole entry, looked up): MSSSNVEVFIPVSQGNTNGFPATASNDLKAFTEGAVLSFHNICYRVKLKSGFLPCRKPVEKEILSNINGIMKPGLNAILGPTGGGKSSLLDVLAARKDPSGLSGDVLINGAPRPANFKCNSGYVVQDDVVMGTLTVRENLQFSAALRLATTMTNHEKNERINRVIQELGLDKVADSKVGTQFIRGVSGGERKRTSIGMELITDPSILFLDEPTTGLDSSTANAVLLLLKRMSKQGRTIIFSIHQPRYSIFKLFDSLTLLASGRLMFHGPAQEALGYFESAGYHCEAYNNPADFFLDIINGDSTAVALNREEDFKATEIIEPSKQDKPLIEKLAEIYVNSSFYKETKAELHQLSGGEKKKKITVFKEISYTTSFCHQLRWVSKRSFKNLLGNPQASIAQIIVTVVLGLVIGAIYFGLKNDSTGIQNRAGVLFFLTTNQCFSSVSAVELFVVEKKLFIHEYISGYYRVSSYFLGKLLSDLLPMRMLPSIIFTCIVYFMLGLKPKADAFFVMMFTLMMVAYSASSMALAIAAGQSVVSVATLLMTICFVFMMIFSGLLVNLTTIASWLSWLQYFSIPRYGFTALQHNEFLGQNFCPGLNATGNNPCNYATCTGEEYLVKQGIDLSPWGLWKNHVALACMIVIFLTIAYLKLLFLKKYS

COP(=O)(OC)C(O)C(Cl)(Cl)Cl (centres undefined)
active: [1] 168 µM
inactive: [2] | [3] | [4]

CC1=NNC(=O)N(/N=C/c2cccnc2)C1
active: [1] 46.4 µM | [6] 5.59 µM
inactive: [2] | [5] | [3] | [7] | [8]

CCCCSP(=O)(SCCCC)SCCCC
active: [1] 0.205 µM | [7] 1.9 µM
not listed: [5] | [6]
inactive: all other assays above

CCOP(=S)(OCC)Oc1cc(C)nc(C(C)C)n1
active: [6] 7.6 µM | [7] 0.747 µM
inactive: [9] | [2] | [5] | [3] | [8]

CCOP(=O)(NC(C)C)Oc1ccc(SC)c(C)c1 (centres undefined)
active: [1] 50.3 µM | [6] 6.73 µM | [7] 6.17 µM
inactive: [9] | [8] | [10]

S=C1NCCN1
not listed: [5] | [6] | [10]
inactive: all other assays above

CCNc1nc(Cl)nc(NC(C)(C)C#N)n1
inactive: [1] | [9] | [5] | [3] | [8]
active: [7] 3.69 µM

C#CC(C)(C)NC(=O)c1cc(Cl)cc(Cl)c1
inactive: [1] | [3] | [4] | [7] | [10]

CCc1cnc(C2=NC(C)(C(C)C)C(=O)N2)c(C(=O)O)c1 (centres undefined)
not listed: [1] | [4] | [10]
inactive: all other assays above

CC(C1CC1)C(O)(Cn1cncn1)c1ccc(Cl)cc1 (centres undefined)
active: [1] 57.6 µM | [7] 4.02 µM
inactive: [2] | [3] | [8]

CCOP(=S)(OCC)Oc1ccc2c(C)c(Cl)c(=O)oc2c1
inactive: [9] | [3] | [8] | [10]
active: [1] 27.3 µM | [5] 0.00508 µM | [6] 0.527 µM | [7] 1.28 µM

CCOP(=S)(OCC)SCCSCC
active: [7] 3.91 µM
not listed: [2] | [6] | [10]
inactive: all other assays above

Cc1nn(-c2cc(NS(C)(=O)=O)c(Cl)cc2Cl)c(=O)n1C(F)F
active: [1] 56.9 µM | [9] 1.62 µM | [7] 4.18 µM
inactive: [2] | [3] | [4] | [8]

CC(C)N(C(=O)SCC(Cl)=C(Cl)Cl)C(C)C
active: [1] 32.7 µM | [3] 35.3 µM | [7] 20 µM
inactive: [9] | [4] | [8]

C#CCC1=C(C)C(OC(=O)C2C(C=C(C)C)C2(C)C)CC1=O (centres undefined)
active: [1] 2.76 µM | [9] 2.84 µM | [7] 4.23 µM
not listed: [6] | [8]
inactive: all other assays above

CC(=NC#N)N(C)Cc1ccc(Cl)nc1
not listed: [5] | [6]
inactive: all other assays above

O=C(O)c1cc(Oc2ccc(C(F)(F)F)cc2Cl)ccc1[N+](=O)[O-]
inactive: [1] | [6] | [3] | [7] | [8]
active: [5] 0.00569 µM

CCCSP(=O)(OCC)SCCC
active: [7] 2.84 µM
not listed: [1] | [6] | [10]
inactive: all other assays above

CON=C(C(=O)OC)c1ccccc1CON=C(C)c1cccc(C(F)(F)F)c1
active: [1] 0.208 µM | [7] 20 µM
not listed: [2] | [5]
inactive: all other assays above

CCOP(=O)(OCC)Oc1cc(C)nc(C(C)C)n1
active: [1] 38.2 µM | [7] 20 µM
inactive: [9] | [2] | [5] | [4] | [10]

CCc1cccc(C)c1N(C(=O)CCl)C(C)COC (centres undefined)
active: [1] 50.9 µM | [9] 0.477 µM | [7] 1.61 µM
not listed: [4] | [6]
inactive: all other assays above

FC(F)C(F)(F)OCC(Cn1cncn1)c1ccc(Cl)cc1Cl (centres undefined)
inactive: [3] | [4]
active: [1] 57.8 µM | [7] 0.275 µM

CC(Oc1cccc(Cl)c1)C(=O)O (centres undefined)
inactive: [1] | [2] | [5] | [6] | [3]

CN1COCN(Cc2cnc(Cl)s2)C1=N[N+](=O)[O-]
inactive: [1] | [5] | [7] | [8] | [10]

Nc1c(Cl)cc([N+](=O)[O-])cc1Cl
active: [1] 76.3 µM | [7] 33.7 µM
inactive: [9] | [2] | [4] | [10]

CCOC(=O)CC(SP(=O)(OC)OC)C(=O)OCC (centres undefined)
active: [7] 20 µM
inactive: [1] | [3] | [4] | [8] | [10]

CCCCOC(=O)c1ccccc1C(=O)O
not listed: [5] | [7] | [10]
inactive: all other assays above

CCOP(=S)(OCC)OC(Cl)C(Cl)(Cl)Cl (centres undefined)
active: [1] 4.82 µM | [9] 10.5 µM | [7] 0.201 µM
not listed: [6]
inactive: all other assays above

CCOP(=S)(OCC)Oc1ccc([N+](=O)[O-])cc1
inactive: [5] | [3]
active: [1] 6.3 µM | [9] 2.2 µM | [6] 4.89 µM | [7] 0.828 µM

CN(C)[C@@H]1C(=O)C(C(N)=O)=C(O)[C@@]2(O)C(=O)C3=C(O)c4c(O)cccc4[C@@](C)(O)[C@H]3[C@H](O)[C@@H]12
inactive: [1] | [5] | [6] | [7] | [8]

CCCSP(=O)(OCC)Oc1ccc(Br)cc1Cl (centres undefined)
active: [1] 8.79 µM | [9] 3.52 µM | [7] 6.22 µM
inactive: [3] | [4] | [8] | [10]

CCCOCC(=Nc1ccc(Cl)cc1C(F)(F)F)n1ccnc1
inactive: [9] | [2] | [5] | [7]
active: [6] 1.89 µM | [3] 32 µM | [4] 20 µM

CSC1=N[C@@](C)(c2ccccc2)C(=O)N1Nc1ccccc1
active: [1] 3.03 µM | [6] 3.97 µM
not listed: [8]
inactive: all other assays above

CCOC(=O)COc1cc(-c2nn(C)c(OC(F)F)c2Cl)c(F)cc1Cl
inactive: [2] | [3] | [8] | [10]
active: [1] 0.201 µM | [9] 3.97 µM | [7] 20 µM

CNc1cnn(-c2cccc(C(F)(F)F)c2)c(=O)c1Cl
active: [7] 6.64 µM
inactive: [1] | [9] | [3]

CSc1nnc(C(C)(C)C)c(=O)n1N
active: [7] 20 µM
not listed: [1] | [6] | [10]
inactive: all other assays above

O=c1ccc(=O)[nH][nH]1
not listed: [1] | [6] | [7]
inactive: all other assays above

CCOP(=O)(SC(C)CC)N1CCSC1=O (centres undefined)
inactive: [2] | [3] | [4] | [8] | [10]
active: [9] 8.82 µM | [7] 3.26 µM

Cc1cc(C2CC2)nc(Nc2ccccc2)n1
active: [7] 3.97 µM
inactive: [9]

N#CSCSC#N
inactive: [2] | [5] | [3] | [4] | [7]

COP(=O)(OC)SCn1c(=O)oc2cc(Cl)cnc21
inactive: [6] | [3] | [4] | [8]

CC(C)=CC1C(C(=O)OCN2C(=O)C3=C(CCCC3)C2=O)C1(C)C (centres undefined)
inactive: [9] | [2] | [4] | [8] | [10]
active: [7] 7.4 µM

CCCCOC(=O)[C@@H](C)Oc1ccc(Oc2ccc(C#N)cc2F)cc1
inactive: [9] | [2] | [5] | [3] | [7] | [8]

Nc1nc(N)nc(NC2CC2)n1
inactive: [2] | [5] | [3] | [4] | [7] | [10]

COc1cc(OC)nc(Sc2cccc(Cl)c2C(=O)O)n1
not listed: [1] | [6] | [9]
inactive: all other assays above

CN(C)C(=O)Nc1cccc(C(F)(F)F)c1
active: [6] 3.66 µM | [7] 4.64 µM
not listed: [1] | [2]
inactive: all other assays above

CC1(C(=O)Nc2ccc(O)c(Cl)c2Cl)CCCCC1
inactive: [9] | [2] | [5] | [3] | [7] | [8]

CC[C@H](C)[C@H]1O[C@]2(C=C[C@@H]1C)C[C@@H]1C[C@@H](C/C=C(\C)[C@@H](O[C@H]3C[C@H](OC)[C@@H](O[C@H]4C[C@H](OC)[C@@H](NC)[C@H](C)O4)[C@H](C)O3)[C@@H](C)/C=C/C=C3\CO[C@@H]4[C@H](O)C(C)=C[C@@H](C(=O)O1)[C@]34O)O2
not listed: [1] | [2] | [6]
inactive: all other assays above

CCC(CC)Nc1c([N+](=O)[O-])cc(C)c(C)c1[N+](=O)[O-]
inactive: [2] | [5] | [8] | [10]
active: [6] 33.4 µM | [7] 11.4 µM

CCC(=NOC/C=C/Cl)C1=C(O)CC(C2CCOCC2)CC1=O (centres undefined)
inactive: [2] | [5] | [3] | [7] | [10]

CCc1cccc(CC)c1N(COC)C(=O)CCl
active: [9] 1.93 µM | [7] 2.69 µM
inactive: [2] | [3] | [4] | [10]
